Laboratory results as given in PubChem BioAssay AID629 (Emory University Molecular Libraries Screening Center, 2007).
The whole screen tested about 86,000 compounds, of which about 1,400 (1.6%) were called active. The entries come from a sample that favours actives as a whole. Values without a mark were called inactive. Cut-off read from the data, not from the text of the source: active = inhibition above about 50%; inactive = the rest.

Biological target: Estrogen receptor (Homo sapiens) (UniProt P03372)
Assay: ERα–SRC-1 coactivator interaction inhibitors, primary screen, biochemical, TR-FRET, ERα LBD, estradiol-bound (AID 629);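 note: 0% = receptor plus peptide control and 100% = peptide only without receptor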
Conditions: TR-FRET ER-alpha LBD / SRC-1 peptide, at 25.6 µM, active compounds read high

Chain of Estrogen receptor (Homo sapiens) (P03372 whole entry, looked up, the tested form may be a part): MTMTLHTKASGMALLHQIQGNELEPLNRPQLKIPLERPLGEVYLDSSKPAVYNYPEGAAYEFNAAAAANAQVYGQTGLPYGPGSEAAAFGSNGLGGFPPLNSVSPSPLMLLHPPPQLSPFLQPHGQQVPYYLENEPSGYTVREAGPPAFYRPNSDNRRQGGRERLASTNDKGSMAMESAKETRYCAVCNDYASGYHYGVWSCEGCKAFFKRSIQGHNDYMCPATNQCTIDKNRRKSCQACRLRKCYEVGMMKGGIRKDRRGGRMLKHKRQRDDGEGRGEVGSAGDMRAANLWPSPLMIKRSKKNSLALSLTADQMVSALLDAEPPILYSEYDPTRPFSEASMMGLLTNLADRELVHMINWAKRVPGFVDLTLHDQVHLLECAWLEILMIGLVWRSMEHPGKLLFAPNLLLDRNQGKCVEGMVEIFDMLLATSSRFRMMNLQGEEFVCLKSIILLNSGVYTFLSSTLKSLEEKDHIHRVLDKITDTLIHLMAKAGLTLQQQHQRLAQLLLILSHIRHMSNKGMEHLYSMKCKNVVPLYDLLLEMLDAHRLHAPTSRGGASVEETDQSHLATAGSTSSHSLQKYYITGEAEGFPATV

| Compound | inhibition |
| --- | --- |
| Cc1ccc(SCC(=O)c2cc(C)c(OC(=S)N(C)C)c(C)c2)cc1 | 1.54% |
| CCOC(=O)c1ccc2c(c1)nc(SCC(=O)NC(C)C)n2CC | 26.4% |
| CC(C)(C)c1cc(=O)n2c(nc3ccccc32)[nH]1 | 11.3% |
| CCCCCN1CC(O)=C(c2nc(-c3ccc(Cl)cc3)cs2)C1=N | 65.8% [fluorescence artefact?] (active) |
| Cc1nc2sc(C(c3ccco3)N3CCOCC3)c(O)n2n1 (stereo unspecified) | -24% |
| Cc1nc(N2CCN(c3ncccn3)CC2)c2oc3ccccc3c2n1 | 54.3% [fluorescence artefact?] (active) |
| O=C(Nc1ccc2nc3n(c(=O)c2c1)CCCCC3)c1ccccc1Cl | 1.87% |
| CS(=O)(=O)N(CC(=O)N1CCN(Cc2ccc3c(c2)OCO3)CC1)c1ccc2c(c1)OCO2 | 2.04% |
| CN(c1ccc(C(=O)NCc2ccccn2)cc1)S(C)(=O)=O | -0.26% |
| COC(=O)c1cn(-c2ccccc2)nc1-c1cccnc1 | 1.49% |
| COc1ccc(CN(C(=O)CSc2nnc(-c3ccc(OC)c(OC)c3)o2)c2ccc(F)cc2)cc1 | -6.76% |
| CCN(CC)C(=O)CN(c1cccc(OC)c1)S(=O)(=O)c1ccc(C)cc1 | 0.16% |
| CSc1nc2nc3c(c(=O)n2[nH]1)CCC3 | -5.51% |
| O=C(CN1CCN(S(=O)(=O)c2ccc(F)cc2)CC1)Nc1ccccc1F | 64.5% [fluorescence artefact?] (active) |
| O=C(Cc1ccccc1)Nc1c(C(=O)N2CCCCCC2)cnn1-c1ccccc1 | -5.17% |
| Cc1cccc(N(C(=O)c2ccc(CN3CCOCC3)o2)C(C(=O)NC2CCCCC2)c2ccc(F)cc2)c1 (stereo unspecified) | 2.65% |
| O=C(Nc1ccc(Oc2ccccc2)cc1)c1ccco1 | 0.33% |
| CCCCOc1ccccc1/C=c1/sc2nc(-c3oc4ccccc4c3C)nn2c1=O | 50% (active) |
| Cc1ccc(Nc2nnc(SCc3ccccc3)s2)cc1 | -0.81% |
| O=C(CSc1nnc(-c2cccnc2)n1CCc1ccccc1)NCc1ccccc1 | -17.8% |
| O=C(NCCN1CCN(Cc2ccccc2)CC1)c1cc2c(=O)[nH]c3ccccc3c2s1 | 24.2% |
| Cc1ccc(OC(=O)c2ccccc2C(=O)OCC(F)(F)C(F)F)cc1 | -6.39% |
| CC(C)(C)C(=O)Cn1c(NCCO)nc2ccccc21 | -7.55% |

| Compound | inhibition |
| --- | --- |
| CC(C)CCNC(=O)CC1C(=O)N(Cc2ccccc2)C(C)c2nc3ccccc3n21 (stereo unspecified) | -8.13% |
| Cc1ccc(-n2c(SCC(=O)Nc3ccc4c(c3)OCO4)nnc2-c2ccccn2)cc1 | -7.91% |
| COC(=O)c1ccccc1NC(=O)CN(Cc1ccc(Cl)cc1)S(C)(=O)=O | 5.73% |
| CN1CCc2c(sc3c2c(NCc2ccco2)nc2nnnn23)C1 | 84.9% [fluorescence artefact?] (active) |
| Cc1ccc2c(c1)sc1ncc(NC(=O)c3ccccc3)c(=O)n12 | 53.5% [fluorescence artefact?] (active) |
| O=C(CSc1nnnn1-c1ccccc1)NCc1ccco1 | 33.1% |
| N#Cc1c(NC(=O)CSc2nc3ccccc3c(=O)n2Cc2ccco2)sc2c1CCCC2 | 61.9% [fluorescence artefact?] (active) |
| Cc1cc(C)c(NC(=O)CN2CCOCCOCCOCCOCC2)c(C)c1 | 3.92% |
| CCOc1cc(N2CCOCC2)c(OCC)cc1NC(=O)COC(=O)[C@H](Cc1c[nH]c2ccccc12)NC(C)=O | -11.8% |
| C/C=C/C(=O)Nc1nnc(C(C)C)s1 | -19.7% |
| O=C(Nc1nc(-c2ccc3c(c2)OCO3)cs1)c1ccncc1 | 58% [fluorescence artefact?] (active) |
| COCCCn1c(Cc2csc(Nc3cccc(Cl)c3)n2)nnc1SCC(=O)OC1CCCCC1 | 67.4% [fluorescence artefact?] (active) |
| COc1ccc(-c2nnc(SCC(=O)c3ccco3)n2-c2ccccc2)cc1 | 11% |
| CC(=O)c1cccc(NC(=O)Nc2ccc(C)cc2)c1 | 4.59% |
| COc1ccc(CC(=O)Nc2ccc(-c3nnc(-c4ccc(C)cc4)o3)cc2)cc1 | 8.24% |
| COc1ccc(-c2nc3ccccc3n2CCC(C)C)cc1OC | 0.74% |
| COc1ccc(C)cc1S(=O)(=O)NCCc1ccccc1 | 8.31% |
| COc1ccccc1NC(=O)/C=C/C(N)=O | 13% |
| O=C(NCc1ccco1)c1cc(-c2cccnc2)nc2ccc(Cl)cc12 | 10.8% |
| O=C(CN1CCN(S(=O)(=O)/C=C/c2ccccc2)CC1)NC(=O)NCc1ccco1 | 55% [fluorescence artefact?] (active) |
| O=C(Cc1c[nH]c2ccccc12)OCCOC(=O)Cc1c[nH]c2ccccc12 | -4.73% |
| O=C1N=C(N2CCCC2)S/C1=C\c1cccc(Br)c1 | -3.71% |
| O=S(=O)(NCC1OCCc2ccccc21)c1ccccc1 (stereo unspecified) | -3.46% |

| Compound | inhibition |
| --- | --- |
| O=S(=O)(Cc1cc(Sc2ccccc2)nc(-c2ccccc2)n1)c1ccccc1 | -0.05% |
| O=C(NCc1ccccn1)c1ccc2nc(-c3ccco3)c(-c3ccco3)nc2c1 | 88% [fluorescence artefact?] (active) |
| CCN(CC)C(=O)CSc1nc2ccccc2o1 | -2.4% |
| COC(=O)c1cc2nc(-c3ccccc3)cc(C(F)(F)F)n2n1 | -12% |
| CCOC(=O)C1=C(C)NC(SC)=NC1c1ccccc1 (stereo unspecified) | -2.42% |
| Cc1ccccc1NC(=O)c1ccccc1 | -4.17% |
| CC(C)n1c(-c2cccs2)nc2ccccc21 | -8.49% |
| Cc1nc(C)c(C(=O)Nc2cccc(C)c2C)o1 | 23.7% |
| CCOc1ccc(-c2nnc(-c3ccco3)o2)cc1 | -0.96% |
| Cc1cccc(NC(=O)Cn2cc(C(=O)c3ccco3)c3ccccc32)c1 | 52.3% (active) |
| Cn1c(=NC(=O)C2CC2)sc2cc(F)cc(F)c21 | -0.62% |
| COCCCn1c(SCC(=O)Nc2ccccc2)nnc1-c1ccncc1 | -1.59% |
| O=C(NCc1ccco1)c1cccn2c(=O)c3cc(Br)ccc3nc12 | 56.4% [fluorescence artefact?] (active) |
| CCNCc1cc2cc(C)ccc2[nH]c1=O | 5.96% |
| O=C(Cn1nnc(-c2ccc3c(c2)OCO3)n1)NCc1ccco1 | 41.7% |
| Cc1nc2c(c(=O)n1Cc1ccco1)c1nc3ccccc3nc1n2Cc1ccccc1 | 79.5% (active) |
| Cc1cc(C)n(-c2nnc(C)n2NC(=O)c2cccc(Cl)c2)n1 | -8.09% |
| Cc1nnc2sc(-c3ccco3)nn12 | 0.95% |
| COc1ccc(OC)c2c1sc(=NC(=O)CN1C(=O)CCC1=O)n2C | 28.2% |
| COc1ccc(OC)c(-n2nnnc2SCC(=O)Nc2cc(C)ccc2OC)c1 | 4.13% |
| Cc1ccc(/C=N/NC(=O)C2=NNC(c3ccccc3)(c3ccccc3)C2)c(O)c1 | 21.9% |
| CCOc1ccc2c(c1)C(c1ccc(C)cc1)=NNC(c1ccc(C)cc1)=N2 | -14.6% |
| O=C(c1cc2c(s1)CCC2)N1CCN(c2ccccc2)CC1 | 67.9% [fluorescence artefact?] (active) |

| Compound | inhibition |
| --- | --- |
| CCCCCCc1cc2cc(-c3nnc(-c4ccccc4)o3)c(=O)oc2cc1O | 53.5% (active) |
| CCOc1ccc2cc(C#N)c(SCC(=O)OC)nc2c1 | 17.3% |
| Cc1cc(NC(=O)CCC(=O)N(CC(=O)NCC2CCCO2)c2ccccc2C)no1 (stereo unspecified) | 26% |
| N#CCSc1nc2ccccc2c(=O)n1-c1ccccc1 | 1.7% |
| Cc1ccc(-c2noc(CSc3nnnn3-c3ccccc3)n2)cc1 | -3.97% |
| O=S(=O)(NN=C1CCCCCCC1)c1ccc(Br)cc1 | -3.65% |
| COc1cccc(NC(=O)Cc2ccc(C)cc2)c1 | -3.07% |
| Cc1ccnc(N2C(=O)c3ccccc3C2Nc2ccc3c(c2)OCCO3)c1 (stereo unspecified) | 1.59% |
| COc1ccc(N2CCN(C(=O)CSc3nc4cc(OC)c(OC)cc4cc3C#N)CC2)cc1 | 51.1% [fluorescence artefact?] (active) |
| NC1=NC(=O)C2(COC(c3ccccc3Cl)OC2)S1 (stereo unspecified) | -0.98% |
| COC(=O)/C(NC(C)=O)=C(\C)c1ccc(Cl)cc1 | -8.11% |
| CC1(C)C2CCC13CS(=O)(=O)NC3C2 (stereo unspecified) | 3.36% |
| CCc1nnc(NC(=O)CSc2nc3ccccc3c(=O)n2CCCOC)s1 | 14.8% |
| Cc1ccc(NC(=O)CSCC(=O)N2CCOCC2)cc1 | -2.74% |
| CCC(C)n1[nH]c(=O)c2c(C)cc(C)nc21 (stereo unspecified) | -1.94% |
| CCCc1ccc(-c2csc(NC(=O)Cc3cccs3)n2)cc1 | 7.36% |
| O=C(CSCc1c(F)cccc1Cl)NCC1CCCO1 (stereo unspecified) | -1.37% |
| COc1cc(OC)c(C(=O)NC2CCCCCC2)cc1OC | -10.8% |
| Cc1ccc(OCC(=O)Nc2ccc(-c3nnc(-c4ccco4)o3)cc2)cc1 | 63.7% [fluorescence artefact?] (active) |
| CCN1C(=O)/C(=C2/Sc3ccc(OC)cc3N2C)SC1=Nc1ccc(C)cc1 | 18.8% |
| Cc1ccc(-n2c(SCC(=O)Nc3ccc4c(c3)OCO4)nnc2-c2ccoc2C)cc1 | -0.65% |
| COc1ccc(S(=O)(=O)Nc2ccc(F)cc2)c(C)c1C | 10.1% |
